Measurements published in the supplement of paper PMC8728848.
The entries come from a sample that favours the strongest signals as a whole.

What was measured:
Experiment in all cases: glycan array binding signal (z-score within array); higher = stronger binding
Conditions in all cases: glycan notation: IUPAC condensed, linker removed
Gal3S6S(b1-4)GlcNAc6S = molecular target: Gal3S6S(b1-4)GlcNAc6S
How it was run: (§1)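 Glycan array binding is given as a within-array Z-score, which can be read as non-binding when negative. The arrays, 3228 of them, came from the Consortium for Functional Glycomics database and were retained only where the protein sequence was available. Z-scores were averaged across arrays of the same protein sequence at different concentrations or buffers and across linkers.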

Gal6S(b1-4)Glc = molecular target: Gal6S(b1-4)Glc
How it was run: as §1

Gal6S(b1-4)GlcNAc6S = molecular target: Gal6S(b1-4)GlcNAc6S
How it was run: as §1

Glc(b1-6)Glc = molecular target: Glc(b1-6)Glc
How it was run: as §1

[1] = molecular target: GlcNAc(b1-2)[GlcNAc(b1-6)]Man(a1-6)[GlcNAc(b1-4)][GlcNAc(b1-2)Man(a1-3)]Man(b1-4)GlcNAc(b1-4)GlcNAc
How it was run: as §1

[2] = molecular target: GlcNAc(b1-3)Gal(b1-4)GlcNAc(b1-2)Man(a1-3)[GlcNAc(b1-3)Gal(b1-4)GlcNAc(b1-2)Man(a1-6)]Man(b1-4)GlcNAc(b1-4)GlcNAc
How it was run: as §1

[3] = molecular target: GlcNAc(b1-3)Gal(b1-4)GlcNAc(b1-2)Man(a1-3)[GlcNAc(b1-3)Gal(b1-4)GlcNAc(b1-2)Man(a1-6)]Man(b1-4)GlcNAc(b1-4)[Fuc(a1-6)]GlcNAc
How it was run: as §1

[4] = molecular target: GlcNAc(b1-3)Gal(b1-4)GlcNAc(b1-3)Gal(b1-4)GlcNAc(b1-3)Gal(b1-4)GlcNAc(b1-2)Man(a1-3)[GlcNAc(b1-3)Gal(b1-4)GlcNAc(b1-3)Gal(b1-4)GlcNAc(b1-3)Gal(b1-4)GlcNAc(b1-2)Man(a1-6)]Man(b1-4)GlcNAc(b1-4)[Fuc(a1-6)]GlcNAc
How it was run: as §1

[5] = molecular target: GlcNAc(b1-3)Gal(b1-4)GlcNAc(b1-3)Gal(b1-4)GlcNAc(b1-3)Gal(b1-4)GlcNAc(b1-2)[GlcNAc(b1-3)Gal(b1-4)GlcNAc(b1-3)Gal(b1-4)GlcNAc(b1-3)Gal(b1-4)GlcNAc(b1-6)]Man(a1-6)[GlcNAc(b1-3)Gal(b1-4)GlcNAc(b1-3)Gal(b1-4)GlcNAc(b1-3)Gal(b1-4)GlcNAc(b1-2)Man(a1-3)]Man(b1-4)GlcNAc(b1-4)[Fuc(a1-6)]GlcNAc
How it was run: as §1

GlcNAc(b1-4)GlcNAc = molecular target: GlcNAc(b1-4)GlcNAc
How it was run: as §1

[6] = molecular target: GlcNAc(b1-4)GlcNAc(b1-4)GlcNAc(b1-4)GlcNAc(b1-4)GlcNAc
How it was run: as §1

[7] = molecular target: GlcNAc(b1-4)GlcNAc(b1-4)GlcNAc(b1-4)GlcNAc(b1-4)GlcNAc(b1-4)GlcNAc
How it was run: as §1

[8] = molecular target: Kdn(a2-3)Gal(b1-4)[Fuc(a1-3)]GlcNAc
How it was run: as §1

[9] = molecular target: Man(a1-2)Man(a1-3)[Man(a1-2)Man(a1-6)]Man(a1-6)[Man(a1-2)Man(a1-2)Man(a1-3)]Man(b1-4)GlcNAc(b1-4)GlcNAc
How it was run: as §1

[10] = molecular target: Man(a1-2)Man(a1-6)[Man(a1-3)]Man(a1-6)[Man(a1-2)Man(a1-2)Man(a1-3)]Man(b1-4)GlcNAc(b1-4)GlcNAc
How it was run: as §1

[11] = molecular target: Neu5Ac(a2-3)Gal(b1-3)GalNAc
How it was run: as §1

[12] = molecular target: Neu5Ac(a2-3)Gal(b1-3)GlcNAc(b1-2)Man(a1-3)[Neu5Ac(a2-3)Gal(b1-3)GlcNAc(b1-2)Man(a1-6)]Man(b1-4)GlcNAc(b1-4)GlcNAc
How it was run: as §1

[13] = molecular target: Neu5Ac(a2-3)Gal(b1-4)GlcNAc(b1-2)Man
How it was run: as §1

[14] = molecular target: Neu5Ac(a2-3)Gal(b1-4)GlcNAc(b1-2)Man(a1-3)[Neu5Ac(a2-3)Gal(b1-4)GlcNAc(b1-2)Man(a1-6)]Man(b1-4)GlcNAc(b1-4)[Fuc(a1-6)]GlcNAc
How it was run: as §1

[15] = molecular target: Neu5Ac(a2-3)Gal(b1-4)GlcNAc(b1-3)Gal(b1-4)GlcNAc(b1-2)Man(a1-3)[Neu5Ac(a2-3)Gal(b1-4)GlcNAc(b1-3)Gal(b1-4)GlcNAc(b1-2)Man(a1-6)]Man(b1-4)GlcNAc(b1-4)GlcNAc
How it was run: as §1

[16] = molecular target: Neu5Ac(a2-3)Gal(b1-4)GlcNAc(b1-6)[Gal(b1-3)]GalNAc
How it was run: as §1

[17] = molecular target: Neu5Ac(a2-3)Gal(b1-4)[Fuc(a1-3)]GlcNAc
How it was run: as §1

[18] = molecular target: Neu5Ac(a2-3)Gal6S(b1-4)[Fuc(a1-3)]GlcNAc
How it was run: as §1

[19] = molecular target: Neu5Ac(a2-6)Gal(b1-4)GlcNAc(b1-2)Man(a1-3)[Gal(b1-4)GlcNAc(b1-2)Man(a1-6)]Man(b1-4)GlcNAc(b1-4)GlcNAc
How it was run: as §1

[20] = molecular target: Neu5Ac(a2-6)Gal(b1-4)GlcNAc(b1-2)Man(a1-3)[Neu5Ac(a2-3)Gal(b1-4)GlcNAc(b1-2)Man(a1-6)]Man(b1-4)GlcNAc(b1-4)GlcNAc
How it was run: as §1

[21] = molecular target: Neu5Ac(a2-6)Gal(b1-4)GlcNAc(b1-2)Man(a1-6)[Man(a1-3)]Man(b1-4)GlcNAc(b1-4)GlcNAc
How it was run: as §1

[22] = molecular target: Neu5Ac(a2-6)Gal(b1-4)GlcNAc(b1-3)Gal(b1-4)GlcNAc(b1-3)GalNAc
How it was run: as §1

[23] = molecular target: Neu5Ac(a2-8)Neu5Ac(a2-3)[Gal(b1-3)GalNAc(b1-4)]Gal(b1-4)Glc
How it was run: as §1

B1: HBHA-Rv (Mycobacterium tuberculosum), P0A5P6 (protein)
chain: MAENSNIDDIKAPLLAALGAADLALATVNELITNLRERAEETRTDTRSRVEESRARLTKLQEDLPEQLTELREKFTAEELRKAAEGYLEAATSRYNELVERGEAALERLRSQQSFEEVSARAEGYVDQAVELTQEALGTVASQTRAVGERAAKLVGIELPKKAAPAKKAAPAKKAAPAKKAAAKKAPAKKAAAKKVTQK
glycan array binding signal (z-score) (Gal3S6S(b1-4)GlcNAc6S): 1.29 | glycan array binding signal (z-score) (Gal6S(b1-4)Glc): 1.36 | glycan array binding signal (z-score) (Gal6S(b1-4)GlcNAc6S): 0.203 | glycan array binding signal (z-score) (Glc(b1-6)Glc): 0.495 | glycan array binding signal (z-score) [1]: -0.415 | glycan array binding signal (z-score) [2]: -0.423 | glycan array binding signal (z-score) [3]: -0.332 | glycan array binding signal (z-score) [4]: -0.455 | glycan array binding signal (z-score) [5]: -0.347 | glycan array binding signal (z-score) (GlcNAc(b1-4)GlcNAc): -0.292 | glycan array binding signal (z-score) [6]: 4.22 | glycan array binding signal (z-score) [7]: 3.44 | glycan array binding signal (z-score) [8]: -0.371 | glycan array binding signal (z-score) [9]: -0.264 | glycan array binding signal (z-score) [10]: 1.09 | glycan array binding signal (z-score) [11]: 1.62 | glycan array binding signal (z-score) [12]: -0.163 | glycan array binding signal (z-score) [13]: -0.023 | glycan array binding signal (z-score) [14]: -0.174 | glycan array binding signal (z-score) [15]: -0.297 | glycan array binding signal (z-score) [16]: -0.331 | glycan array binding signal (z-score) [17]: -0.199 | glycan array binding signal (z-score) [18]: 0.273 | glycan array binding signal (z-score) [19]: -0.354 | glycan array binding signal (z-score) [20]: -0.42 | glycan array binding signal (z-score) [21]: -0.302 | glycan array binding signal (z-score) [22]: -0.379 | glycan array binding signal (z-score) [23]: 1.55
